CYP2C19 act: increases human CYP2C19 enzyme activity; recombinant CYP2C19, luciferin-H EGE luminescence; hits give high values; 0 = fully inhibited enzyme, 1 = untreated enzyme; P33261; AID 1025; 96,000 tested, under 10 active; activation factor at 5 µM;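 active means activation factor of at least 2 at 5 µM in the primary screen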
MRP resist rev: compounds reversing MRP-mediated drug resistance. AID 602. differential viability (reversal), % at 10 µM. H69AR cells + 2 uM doxorubicin, CellTiter-Glo, 72 h. 85,000 tested, 0.04% active;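 active means viability drop by adding the cancer drug above about 55%, with treated viability meeting a 40% cutoff, limit read from the data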;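 further: larger differential means the compound sensitizes cells more to doxorubicin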
MRP-1 activ: activates MRP-1. H69AR cells + doxorubicin, viability rescue, CellTiter-Glo. viability increase, % at 10 µM. 140,000 tested, 0.61% active;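 active means viability gain under doxorubicin at or above a set limit, the compound median plus 3 SD, cut at about 4.7% in these data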;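 further: MRP-1 overexpressing cells given doxorubicin 25 µM after compound pretreatment; 18-22 h compound pretreatment then 72 h with doxorubicin before readout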
CYP2C9 inhib: blocks human cytochrome P450 2C9; P11712; 96,000 tested, 20% active; inhibition, % at 5 µM; CYP2C9 Supersomes, luciferin-H conversion, luminescence; AID 777;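 active means blocking of liver enzyme CYP2C9 beyond about 50% at 5 µM, limit read from the data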
Target sequence (P11712 whole entry, looked up): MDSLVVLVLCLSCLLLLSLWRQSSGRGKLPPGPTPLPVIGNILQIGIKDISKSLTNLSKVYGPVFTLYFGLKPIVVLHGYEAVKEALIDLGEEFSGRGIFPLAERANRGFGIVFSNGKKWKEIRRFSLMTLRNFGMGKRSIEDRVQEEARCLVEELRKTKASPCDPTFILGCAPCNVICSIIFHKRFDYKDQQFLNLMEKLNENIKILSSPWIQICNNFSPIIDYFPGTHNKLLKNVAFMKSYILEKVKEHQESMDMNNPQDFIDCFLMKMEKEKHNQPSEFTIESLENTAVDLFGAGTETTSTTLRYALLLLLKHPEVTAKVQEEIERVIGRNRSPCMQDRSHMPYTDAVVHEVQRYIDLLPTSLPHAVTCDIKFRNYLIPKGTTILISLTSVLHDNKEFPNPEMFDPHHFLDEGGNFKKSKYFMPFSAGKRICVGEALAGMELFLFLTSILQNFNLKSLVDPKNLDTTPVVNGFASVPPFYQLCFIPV
CYP2C9 act: increases human cytochrome P450 2C9 activity. activation factor at 5 µM. AID 1024. P11712. recombinant CYP2C9, luciferin-H conversion, luminescence; hits give high values; factor 1 = untreated enzyme, 0 = blocked. 96,000 tested, 1.4% active;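 active means activation factor of 2 or more for CYP2C9 at a 5 µM dose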
CYP2C19 inhib: human CYP2C19 inhibition | inhibition, % at 5 µM | CYP2C19 Supersomes, luciferin-H EGE luminescence, 30 min | P33261 | 96,000 tested, 21% active;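 active means CYP2C19 inhibition above a set limit at 5 µM in the primary screen, cut at about 50% in these data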
Large screens that a line does not name were inactive. Compounds with a hit are over-represented: about 21% of the library has one in this group of screens.

NC(=O)Nc1ccc(C(=O)OCC(=O)Nc2ccc([N+](=O)[O-])cc2C(F)(F)F)cc1	none (no result: CYP2C19 act, MRP resist rev, CYP2C9 inhib, CYP2C9 act, CYP2C19 inhib)
O=C(CCCOc1ccc(Cl)cc1)N1CCCCCC1	CYP2C9 inhib 59, CYP2C19 inhib 95
O=C(CSc1nnnn1-c1ccc2c(c1)OCO2)NCc1cccs1	none
CC(=O)NCCN1C(=O)C2C3c4ccccc4C(c4ccccc43)C2C1=O (centres undefined)	none
Clc1ccc(Oc2nc(Oc3ccc(Cl)cc3)nc(N3CCOCC3)n2)cc1	none (no result: MRP resist rev)
COCCCN(C(=O)c1ccco1)c1nc(-c2cc(OC)ccc2OC)cs1	CYP2C9 inhib 76
O=C(CSc1ccc(Cl)cc1)OCc1nnc(-c2ccccc2)o1	none
CCCCC(=O)NC1(C(F)(F)F)C(=O)Nc2c1c(=O)n(C)c(=O)n2C (centres undefined)	none
COc1ccc(S(=O)(=O)Nc2ccc(S(=O)(=O)N3CCCCC3)cc2)cc1C	CYP2C9 inhib 88, CYP2C19 inhib 58
O=[N+]([O-])c1ccc(N/N=C/c2cn(-c3ccccc3)nc2-c2ccccc2)cc1	none (no result: MRP resist rev)
C=CCn1c(SCC(=O)N2CCN(C(=O)c3ccco3)CC2)nc2sc(CC)cc2c1=O	CYP2C9 inhib 99, CYP2C19 inhib 90
O=c1c(Cc2ccc(F)cc2)c(O)ccn1Cc1cccc(Cl)c1	none (no result: MRP resist rev)
O=C(CSc1nnc(-c2cccs2)n1Cc1ccco1)Nc1ccc2c(c1)OCO2	CYP2C9 inhib 63
COc1cccc(NC(=O)c2cn(C)c(=O)c3cc(OC)c(OC)cc23)c1	none
CCc1c(C(=O)Nc2cc(C)ccc2OC)[nH]c(C)c1C(C)=O	CYP2C19 inhib 55.1
O=C1c2ccccc2C(=O)N1CCc1nc2ccccc2c(=O)n1Cc1ccco1	CYP2C9 inhib 80, CYP2C19 inhib 93
CCN(CCCNC(=O)C1CCCN(S(=O)(=O)CC)C1)c1cccc(C)c1 (centres undefined)	none
Cc1oc2cc3c(C(=O)N4CCN(c5ccccc5)CC4)c(C)oc3cc2c1C(=O)N1CCN(c2ccccc2)CC1	none (no result: CYP2C19 act, MRP-1 activ, CYP2C9 inhib, CYP2C9 act, CYP2C19 inhib)
CCOCCOC(=O)COc1ccc2c(-c3ccccc3)cc(=O)oc2c1	none (no result: CYP2C19 act, MRP resist rev, CYP2C9 inhib, CYP2C9 act, CYP2C19 inhib)
O=S(=O)(c1ccc(Br)cc1)N1CCCC1c1nc2ccccc2s1 (centres undefined)	none (no result: CYP2C19 act, MRP resist rev, CYP2C9 inhib, CYP2C9 act, CYP2C19 inhib)
COc1cc(NC(=O)COc2cccc(OC)c2)cc(OC)c1	CYP2C19 inhib 88
c1ccc(-c2nnc(SCc3nc4ccccc4[nH]3)n2Cc2ccco2)cc1	CYP2C9 inhib 59
O=C(OCn1nnc2ccccc2c1=O)c1cccnc1Cl	CYP2C19 inhib 59
Cc1ccc(S(=O)(=O)N2CCCC2C(=O)Nc2nc3c(s2)CCCC3)cc1 (centres undefined)	CYP2C9 inhib 90
Cc1ccc2c(c1)sc1nc(=O)n(-c3cccc(Cl)c3)c(=O)n12	none (no result: MRP resist rev)
CC1Cc2cc(-c3csc(NC(=O)Cc4cccs4)n3)ccc2N1S(C)(=O)=O (centres undefined)	CYP2C9 inhib 91.8, CYP2C19 inhib 77.0
Fc1ccc(C2CC(c3ccccc3)Nc3ncnn32)cc1 (centres undefined)	CYP2C19 inhib 53
Cc1ccc(-n2c(C)cc(C3=NNC(=NC4CC4)SC3)c2C)cc1C	none (no result: CYP2C19 act, MRP resist rev, CYP2C9 inhib, CYP2C9 act, CYP2C19 inhib)
CCCCN1CN(S(=O)(=O)c2cccs2)c2nc3ccccc3nc21	none (no result: MRP resist rev)
COC(=O)c1ccc(C)c(NC(=O)c2ccc(Cl)c([N+](=O)[O-])c2)c1	none (no result: CYP2C19 act, MRP resist rev, CYP2C9 inhib, CYP2C9 act, CYP2C19 inhib)
CC(C)c1ccc(N(CC(=O)NCCSC(C)(C)C)S(C)(=O)=O)cc1	CYP2C19 inhib 61.4
COc1ccc(Br)cc1/C=C/C(=O)Nc1ccc2ccccc2c1	none (no result: CYP2C19 act, MRP resist rev, CYP2C9 inhib, CYP2C9 act, CYP2C19 inhib)
CCOC(=O)c1c(N)sc2c1CCC(C)C2 (centres undefined)	none
Cc1ccc([N+](=O)[O-])cc1NC(=S)NC(=O)CC(C)(C)C	CYP2C9 inhib 85 (no result: MRP resist rev)
O=C(c1ccco1)N1CCN(S(=O)(=O)c2cccc3nsnc23)CC1	CYP2C19 inhib 74.9
Cc1ccc(CSc2nnc(C(F)(F)F)n2Cc2ccc(F)cc2)cc1	CYP2C9 inhib 69.0 (no result: MRP resist rev)
O=C(CSc1nc2ccc([N+](=O)[O-])cc2[nH]1)c1ccc2ccccc2c1	CYP2C9 inhib 54 (no result: MRP resist rev)
CCOc1ccc(NCc2ccccc2OCc2cccc(F)c2)cc1	none (no result: CYP2C19 act, MRP resist rev, CYP2C9 inhib, CYP2C9 act, CYP2C19 inhib)
CCOC(=O)Nc1nnc(CCc2ccccc2)s1	CYP2C9 inhib 62
N#C/C(=C\c1c(N2CCCCC2)nc2ccccn2c1=O)C(=O)NC1CCS(=O)(=O)C1 (centres undefined)	none (no result: CYP2C19 act, MRP resist rev, CYP2C9 inhib, CYP2C9 act, CYP2C19 inhib)
Cc1ccc(N2C(N)=C(C#N)C(c3cccs3)C3=C2CC(C)(C)CC3=O)cc1 (centres undefined)	CYP2C9 inhib 80

Screening results from PubChem BioAssay.
